From PubChem BioAssay (Tox21)
Results filed as inconclusive are left out. Where a call stands in place of a potency, no number is given. The source made the active and inactive calls. The call rests on the fitted dose curve; in most records, active means well fitted inhibition curve with a large enough effect in the repeat runs; inconclusive means weak or mixed curves, or effect the other way; inactive means no such curve, though single readings can be large or run the other way.

What follows are compounds tested against Nuclear receptor ROR-gamma (Homo sapiens) (UniProt P51449) (assay: qHTS assay to identify small molecule antagonists of the retinoid-related orphan receptor gamma (ROR-gamma) signaling pathway (AID 1159521; further: top concentration of the series differs between compounds; nearly all actives have a fitted effect of over 50% in size)). Details: Tet-on RORgamma CHO cells, RORE-luciferase, 16 h; series mostly up to 92.4 µM.
Method in brief: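 Antagonist read-out: drop in luminescence (ONE-Glo) from an RORE-LUC reporter in CHO cells with doxycycline-inducible ROR-gamma; 2 hr compound pretreatment, 1 uM doxycycline, 16 hr incubation at 37 C.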

Structure (SMILES) | Potency
NCCN1CCNCC1 | inactive
CCCCCCCC=O | inactive
O=c1[nH]cnc2[nH]ncc12 | inactive
c1ccc2c(c1)Cc1ccccc1-2 | inactive
CC1(C)CC(N)CC(C)(CN)C1 (stereo not drawn) | inactive
CCCCCCO | inactive
O=C(O)Cn1c(=O)n(Cc2ccc(Br)cc2F)c(=O)c2ccc(Cl)cc21 | inactive
OCc1ccccc1 | inactive
Cc1ccc(C(C)C)c(O)c1 | inactive
C=CC(=O)OCCC(=O)O | inactive
C=CC(C)CCCC(C)(C)O (stereo not drawn) | inactive
COCCOC(=O)c1ccccc1C(=O)OCCOC | inactive
CCCCOC(=O)c1ccc(N)cc1 | inactive
CC(CCO)CC(C)(C)C (stereo not drawn) | inactive
C=CCCCCCCCCC(=O)O | inactive
C=C(C)[C@H]1CC=C(C)C(=O)C1 | inactive
CCc1ccccc1CC | inactive

Structure (SMILES) | Potency
CCOCCOCCOCCO | inactive
O=C(O)c1ccc(S(=O)(=O)N(Cl)Cl)cc1 | inactive
Clc1ccccn1 | inactive
COCCCN | inactive
CN/C(=C\[N+](=O)[O-])NCCSCc1csc(CN(C)C)n1 | inactive
Brc1ccc(Br)c(Br)c1 | inactive
CC1(C)NC(=O)NC1=O | inactive
CCO[Si](CCC#N)(OCC)OCC | inactive
Cc1ccc([N+](=O)[O-])cc1S(=O)(=O)O | inactive
O=C(O)c1ccccc1C(=O)O | inactive
CC1(C)OC[C@@H]2O[C@@]3(C(=O)O)OC(C)(C)O[C@H]3[C@@H]2O1 | inactive
CNC(=S)N(C)C | inactive
O=C1CCCC1 | inactive
CC(O)CC(C)(C)O (stereo not drawn) | inactive
COC(=O)CCCC(=O)OC | inactive
C=CCc1ccc(OC)c(OC)c1 | inactive
